Experimental findings from PubChem BioAssay (NCATS) are described below.

Results filed as inconclusive are left out. A call without a number means that no potency is given here. Activity calls are given as the source filed them. The call rests on the fitted dose curve; in most records, active means well fitted cell-killing curve with a large enough effect; inconclusive means small, poorly fitted or top-dose-only effect; inactive means flat fitted curve, though single readings scatter.
Potency means the concentration at half of the fitted maximal effect.

The assay in a line: qHTS of pediatric cancer cell lines to identify multiple opportunities for drug repurposing: Primary screen for BT-37 cells (AID 1347094). The following applies: BT-37 viability, CellTiter-Glo luminescence, 48 h; series mostly up to 57.3 µM. The text has this:
Drug repurposing or repositioning has been offered as a strategy for drug development in oncology programs. This approach has special potential for childhood cancers and other rare or orphan diseases, where the expected return on new drug development has been a disincentive to pharmaceuticals. […] In this project we exploit the poly-pharmacology of drugs to discover new indications via phenotypic screening of a panel of 19 well-characterized cell lines derived from solid tumors seen in children and adolescents. The goal is to identify approved drugs with previously unrecognized anticancer properties that has the potential to reveal new mechanisms and biological processes involved in carcinogenesis or drug resistance. We employed a titration-based paradigm (quantitative high-throughput screening or qHTS), where all compounds were tested at multiple concentrations for their effect on cell viability. Concentration-response curves (CRCs) were derived directly from the primary screen, and both potency and efficacy values were used to identify compounds with robust bioactivity profiles. We screened the NIH Chemical Genomics Center (NCGC) Pharmaceutical Collection (NPC) and Mechanism Interrogation Plate (MIPE) small molecule collections of approved and investigational compounds against these cell lines; and measured metabolically active cells after 48 hours of compound treatment as a proxy for cell viability. […] Assay Submitter: Nathalia J. Martinez, National Center for Advancing Translational Sciences, National Institutes of Health, Rockville, MD, USA; email: natalia.martinez@nih.gov Shen, M et al. Quantitative high-throughput phenotypic screening of pediatric cancer cell lines identifies multiple opportunities for drug repurposing. Oncotarget 2017 Dec 19;9(4):4758-4772. PMID 29435139.
The cells were obtained from University of North Carolina (UNC), Pediatric Preclinical Testing Program (PPT), and Coriell Institute (CI). qHTS cell viability assay: Cells were assayed in growth media at a density of 500-1,000 cells/well. Five microliters of cells were dispensed into 1,536-well, white, solid-bottom, TC-treated plates (Greiner Bio One) using a multidrop dispenser and incubated at 37 degrees C, 5% CO2, under a humidified atmosphere for 5 hours. Twenty-three nanoliters of compounds and controls (neutral control DMSO or positive control bortezomib at final concentration of 2.3 µM) were subsequently transferred by Kalypsys pintool. For primary screens, the MIPE collection was tested at 11-point dilutions (final concentrations range from 0.78 nM to 46 µM) and the NPC collection at 8-point dilutions (final concentrations range from 0.59 nM to 46 µM). Compounds tested in follow-up screens were assayed at 11-point dilutions. Cells were incubated for 48 hours, followed by addition of 3 µL of CellTiter-Glo (Promega). After a 15 min incubation at room temperature, samples were analyzed for luminescence intensity using a ViewLux High-throughput CCD imager equipped with clear filters.
Background: qHTS replaces the single test concentration by a dilution series.
`CO/N=C(/C(=O)N[C@@H]1C(=O)N2C(C(=O)O)=C(Cn3nnc(C)n3)CS[C@H]12)c1csc(N)n1`: the Potency result was “inactive”.
For `O=P(O)(O)OCC(O)CO` (stereo not given) the value was “inactive”.
As to `COC(=O)c1cc(S(N)(=O)=O)ccc1OC`, the Potency result was “inactive”.
For the molecule `NC(=O)COCCN1CCN(C(c2ccccc2)c2ccc(Cl)cc2)CC1` (stereo not given), the Potency result is “inactive”.
With `O=[N+]([O-])c1ccc(O)c2ncccc12`, the Potency was 15.5 µM (active).
Turning to `O=C1NC2CCCCN2C12CCN(CCCN1c3ccccc3CCc3ccc(Cl)cc31)CC2` (stereo not given), the Potency is 30.9 µM (active).
As for `COc1ccc2c(c1)CCCC2=O`, the Potency result is “inactive”.
For `Cc1cccc(C)c1NC(=O)c1cc(S(N)(=O)=O)c(Cl)cc1O` the value was “inactive”; for `CC(=O)OCC[N+](C)(C)C`, “inactive”.
`N=C(N)c1ccc(OCCCOc2ccc(C(=N)N)cc2)cc1`: the Potency entry is “inactive”.
Regarding `CCNC(=O)NCCCOc1cccc(CN2CCCCC2)c1`, the Potency entry is “inactive”.
Under `CCC(C(=O)OCCN1CCOC(c2ccccc2)C1C)c1ccccc1` (stereo not given) stands “inactive”.
For `N[C@@H](Cc1cc(I)c(O)c(I)c1)C(=O)O` the value was “inactive”; for `CC1(C)S[C@@H]2[C@H](NC(=O)C(c3ccccc3)S(=O)(=O)O)C(=O)N2[C@H]1C(=O)O` (stereo not given in full), “inactive”.
For `O=C1CCCc2c(O)cccc21` the value was “inactive”; for `OC1(c2ccc(Cl)cc2)CCNCC1`, “inactive”; for `COC(=O)/C=C(/C)N`, “inactive”.
Take `O=C(O)c1ccccc1S`: the Potency result was “inactive”.
As to `CC(=O)Nc1ccc(S(=O)(=O)Nc2cc(C)on2)cc1`, the Potency entry is “inactive”.
Take `O=c1[nH]c2ccccc2c(=O)n1CCCl`: the Potency entry is “inactive”.
For `CC(=O)Nc1c(I)c(NC(C)=O)c(I)c(C(=O)O)c1I` the value was “inactive”; for `Nc1nnnn1-c1ccccc1`, “inactive”; for `CCCC(=O)O[C@]1(C(=O)COC(=O)CC)CC[C@H]2[C@@H]3CCC4=CC(=O)CC[C@]4(C)[C@H]3[C@@H](O)C[C@@]21C`, “inactive”.
`CC(C)(c1ccc(O)cc1)c1ccc(O)cc1`: the Potency result was “inactive”.
Under `C=CC[N+]1([C@H]2C[C@H]3[C@@H]4CC[C@H]5C[C@H](OC(C)=O)[C@@H](N6CCCCC6)C[C@]5(C)[C@H]4CC[C@]3(C)[C@H]2OC(=O)CC)CCCCC1` stands “inactive”; under `CC(=O)[C@H]1CC[C@H]2[C@@H]3C=CC4=CC(=O)CC[C@@]4(C)[C@@H]3CC[C@]12C`, “inactive”.
Under `CCOc1c(N2CCOCC2)cnn(C)c1=O` stands “inactive”; under `CN(C)C(=O)CNC(=O)Cc1ccccc1`, “inactive”; under `O=C(O)C1CCC1`, “inactive”.
Take `NCC(=O)O`: the Potency entry was “inactive”.
`CC[C@@]1(O)C(=O)OCc2c1cc1n(c2=O)Cc2c-1nc1ccccc1c2/C=N/OC(C)(C)C`: the Potency is 0.0309 µM (active).
Under `CCOC(=O)c1ccc(OCCN2C[C@H](O)[C@@H](O)[C@H](O)[C@H]2CO)cc1` stands “inactive”; under `CC(C)C(=O)Nc1cccc(C(F)(F)F)c1`, “inactive”; under `CC(C)C[C@H](NC(=O)CNC(=O)[C@H](Cc1ccc(O)cc1)NC(=O)[C@H](CO)NC(=O)[C@H](Cc1c[nH]c2ccccc12)NC(=O)[C@H](Cc1cnc[nH]1)NC(=O)[C@@H]1CCC(=O)N1)C(=O)N[C@@H](CCCN=C(N)N)C(=O)N1CCC[C@H]1C(=O)NCC(N)=O` (stereo in doubt), “inactive”.
As for `c1ccc2c(c1)CCc1ccccc1N2`, the Potency entry was “inactive”.
With `OCCCc1ccccc1`, the Potency result was “inactive”.
Turning to `O=C1CC[C@H](C(=O)N2CCCCC2)N1`, the Potency result is “inactive”.
For `CN(C)CCOC(c1ccccc1)c1ccc(Br)cc1` (stereo not given) the value was “inactive”; for `CC(=O)OCC(=O)Nc1cc(C#N)cc(NC(=O)COC(C)=O)c1Cl`, “inactive”.
Under `CC(C)=CCC/C(C)=C/CC/C(C)=C/CCC(=O)OC/C=C(\C)CCC=C(C)C` stands “inactive”.
